High-throughput results (PubChem)
FadD28 binding – inhibitors of FadD28 bisubstrate probe binding, primary screen, biochemical, fluorescence polarization, single point; Mycobacterium tuberculosis FadD28 fatty-acid-AMP ligase; inhibition, % at 12.5 µM; 360,000 compounds, 0.22% hits; AID 588549, 2011; in the data active means inhibition above about 8.5%, passing the limit was not always enough
SARS 3CLpro inh – SARS-CoV 3CLpro protease inhibitors, primary screen, biochemical, quenched FRET; Replicase polyprotein 1ab (Severe acute respiratory syndrome coronavirus), P0C6X7; recombinant SARS-CoV 3CLpro, quenched FRET peptide cleavage; AID 1706, 2009; 290,000 compounds, 0.14% hits; inhibition, % at 6 µM; in the data active means inhibition above about 12%
Mtb FBA inh – Mtb FBA enzyme inhibitors, primary screen, biochemical, fluorescence, strain H37Rv; Fructose-bisphosphate aldolase (Mycobacterium tuberculosis (strain ATCC 25618 / H37Rv)), …; purified M. tuberculosis FBA, fluorescence read-out; inhibition, % at 1 µM; 360,000 compounds, 2.3% hits; in the data active means inhibition above about 27%
Target sequence (P9WQA3 whole entry, looked up): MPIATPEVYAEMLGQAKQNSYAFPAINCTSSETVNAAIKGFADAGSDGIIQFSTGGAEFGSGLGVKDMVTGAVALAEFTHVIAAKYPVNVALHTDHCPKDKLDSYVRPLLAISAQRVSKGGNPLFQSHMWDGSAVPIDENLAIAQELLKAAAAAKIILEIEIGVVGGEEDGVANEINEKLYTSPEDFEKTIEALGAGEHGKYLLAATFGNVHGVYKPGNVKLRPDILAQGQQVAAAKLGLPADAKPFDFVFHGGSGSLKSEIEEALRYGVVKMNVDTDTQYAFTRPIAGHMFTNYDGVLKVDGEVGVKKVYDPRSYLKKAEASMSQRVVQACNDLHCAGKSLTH
Mtb BioA inh – M. tuberculosis BioA enzyme inhibitors, primary screen, biochemical, plate reader, single point, HTS; purified M. tuberculosis BioA enzyme; inhibition, % at 9.99 µM; 7,8-diaminopelargonic acid synthase BioA (Mycobacterium tuberculosis); 360,000 compounds, 0.096% hits; in the data active means inhibition above about 40%
GDH-TPI counter – GDH-TPI coupling enzyme inhibitors, primary screen, artefact control for M. tuberculosis FBA inhibitor project, biochemical, absorbance, full deck; inhibition, % at 4.8 µM; AID 588335, 2011; 360,000 compounds, 1.2% hits; GDH-TPI coupled enzyme counterscreen, NADH absorbance; in the data active means inhibition above about 30%
Large screens that a line does not name were inactive. The list is not random: actives were taken first. Their share in the collection is about 3.1%.

COc1ccc(C#Cc2c(-c3ccsc3)oc3ccc(N4CCOCC4)cc23)cc1	GDH-TPI counter 32.7 (no result: SARS 3CLpro inh)
C[C@@H]1CN([C@H](C)CO)C(=O)c2cc(C3=CCCCC3)cnc2O[C@@H]1CN(C)C(=O)Nc1cccc(F)c1	none (no result: FadD28 binding, SARS 3CLpro inh, Mtb FBA inh, GDH-TPI counter)
Nc1nonc1C(=O)N/N=C/c1ccc(-c2cccc(C(=O)O)c2)o1	none (no result: FadD28 binding, Mtb FBA inh, Mtb BioA inh, GDH-TPI counter)
COc1ccc(/C(C)=N/Nc2ccc(C(=O)O)cc2)cc1OC	GDH-TPI counter 56
COCCNc1c2c(c(C#N)c3nc4ccccc4n13)CCCC2	none (no result: Mtb BioA inh)
CC1CCCCN1Cc1ccc(N)cc1 (stereo not given)	none (no result: Mtb BioA inh)
CCCNC(=O)N(C)C[C@@H]1Oc2ncc(C#CCc3ccccc3)cc2C(=O)N([C@@H](C)CO)C[C@@H]1C	none (no result: FadD28 binding, SARS 3CLpro inh, Mtb FBA inh, GDH-TPI counter)
COc1ccc(-c2cn3ccccc3n2)cc1	Mtb FBA inh 114
CCOC(=O)Nc1ccc(C)cc1C	none
CN(Cc1ccccc1)c1oc(COc2ccccc2F)nc1C#N	none
COc1ccc(CC(=O)N/N=C/c2ccc(-c3cccc(C(=O)O)c3)o2)cc1OC	GDH-TPI counter 75
CCN(CC(=O)NCc1ccc(Cl)cc1)C(=O)/C=C/c1cc(OC)c(OC)c(OC)c1	none
Cc1cc(C(=O)Nc2nnc(-c3ccccc3)s2)no1	GDH-TPI counter 32
CC(=O)/C(=N/Nc1ccccc1)Sc1nnc(CCc2ccccc2)n1-c1ccccc1	GDH-TPI counter 32 (no result: Mtb BioA inh)
COc1ccc(/C=N/Nc2cc(=O)n(C)c(=O)n2C)cc1OC	GDH-TPI counter 34 (no result: Mtb BioA inh)
CCCc1cc(=O)oc2cc(OCC(=O)NCCN3CCOCC3)c(Cl)cc12	GDH-TPI counter 33 (no result: SARS 3CLpro inh)
O=C1NC(=S)N(c2ccccc2)C(=O)/C1=C/c1ccco1	FadD28 binding 11
Cc1cc(NC(=O)c2sc(Nc3cccc(C(F)(F)F)c3)nc2N)no1	GDH-TPI counter 33
CCn1c(C)csc1=NC(=O)c1ccccc1	GDH-TPI counter 34
Cc1ccc(C(=O)N/N=C\c2ccc(Br)o2)o1	GDH-TPI counter 58
COc1ccc(-c2cc(-c3ccccc3)nc(=O)[nH]2)cc1	Mtb FBA inh active (no result: Mtb BioA inh)
Cc1noc(C)c1NC(=O)N(C)C[C@H]1Oc2ccc(NC(=O)NC(C)C)cc2CC(=O)N([C@H](C)CO)C[C@H]1C	none (no result: FadD28 binding, SARS 3CLpro inh, Mtb FBA inh, GDH-TPI counter)
COc1ccc(NC(=O)Nc2ccc3c(c2)C(=O)N([C@@H](C)CO)C[C@H](C)[C@H](CN(C)Cc2ccncc2)OCCCC[C@@H](C)O3)cc1	none (no result: FadD28 binding, SARS 3CLpro inh, Mtb FBA inh, GDH-TPI counter)
COc1cc(/C=C2/C(=O)NN(c3ccc(Cl)cc3)C2=O)cc(OC)c1O	FadD28 binding 8.9
C[C@H]1CN([C@@H](C)CO)C(=O)c2cc(C#CC(C)(C)O)cnc2O[C@@H]1CN(C)C(=O)CN(C)C	none (no result: FadD28 binding, SARS 3CLpro inh, Mtb FBA inh, GDH-TPI counter)
CCNC(=O)C[C@H]1CC[C@@H]2[C@H](COC[C@@H](O)CN2C(=O)c2cc(Cl)cc(Cl)c2)O1	none (no result: FadD28 binding, SARS 3CLpro inh, Mtb FBA inh, GDH-TPI counter)
COc1ccccc1NS(=O)(=O)c1cccc(C(=O)N/N=C/c2ccc(N3CCOCC3)cc2)c1	GDH-TPI counter 34.4
O=C(c1cccnc1)N1CC[C@@H]2[C@H]1c1cc(C#Cc3cccnc3)ccc1N[C@@H]2CO	none (no result: FadD28 binding, SARS 3CLpro inh, Mtb FBA inh, GDH-TPI counter)
CCNc1nc2nc3ccc(C)cn3c(=O)c2cc1C(=O)NCC1CCCO1 (stereo not given)	Mtb FBA inh active (no result: Mtb BioA inh)
Cc1ccc(/C=C(\C#N)c2nc3ccccc3[nH]2)s1	GDH-TPI counter 37
CC(=O)c1ccc(N2CCN(C(=O)C3CCC3)CC2)cc1	GDH-TPI counter 45
COc1ccc(-c2cnnc(N/N=C/c3ccc(-c4ccc([N+](=O)[O-])cc4)o3)n2)cc1	none (no result: Mtb BioA inh)
O=C(/C=C/c1ccccc1)NC(=S)NNC(=O)c1cnccn1	GDH-TPI counter 41
CCN(CC)c1ccc(/C=N/NC(=O)c2ccc3nc[nH]c3c2)cc1	FadD28 binding 31, GDH-TPI counter 60
O=C(N/N=C\c1ccc(S(=O)(=O)O)o1)c1ccc2c(c1)OCO2	GDH-TPI counter 41
Cc1c(CC(=O)NCC(=O)NCC(=O)O)c(=O)oc2cc3c(cc12)CCC(C)(C)O3	Mtb FBA inh 194
C/C=C/c1ccc([C@H]2[C@H](CO)N(C(=O)CC)[C@H]2CN(C)S(C)(=O)=O)cc1	none (no result: FadD28 binding, SARS 3CLpro inh, Mtb FBA inh, GDH-TPI counter)
CC[C@]12c3[nH]c4cc(-c5ccco5)ccc4c3CCN1C(=O)[C@@H](CC(=O)NCc1ccc(OC)c(OC)c1)C[C@@H]2C(=O)N1CCN(C(=O)c2ccco2)CC1	none (no result: SARS 3CLpro inh)
Cc1cc(/C=N/NC(=O)c2ccc(O)cc2)c(C)n1CC(C)C	GDH-TPI counter 47
C=CCOc1c(OC)cc(/C=N/Nc2cccc(C(=O)O)c2)c(Br)c1Br	FadD28 binding 16
CN1CCCCN2[C@H](C1)[C@H](c1ccc(-c3cccnc3)cc1)[C@@H]2CO	none (no result: FadD28 binding, SARS 3CLpro inh, Mtb FBA inh, GDH-TPI counter)
COc1cc(/C=C/c2ccc3cccc([N+](=O)[O-])c3n2)ccc1OCC(=O)O	GDH-TPI counter 45
COc1ccc(C2CC(c3ccccc3O)=NN2c2ccccc2)cc1 (stereo not given)	none (no result: SARS 3CLpro inh, Mtb BioA inh)
COc1ccc(C2=NN(c3ccc(C(=O)O)cc3)C(c3ccc(OC)c(OC)c3)C2)cc1 (stereo not given)	FadD28 binding 37, Mtb FBA inh active, GDH-TPI counter 35 (no result: Mtb BioA inh)
O=C(N/N=C/C=C/c1ccccc1)c1cnccn1	GDH-TPI counter 48
COc1ccc(CCNc2nc(C)cc(C)c2C#N)cc1OC	none
CN(C)c1ccc(/C=C2\C(=O)NC(=O)N(CCc3ccc(F)cc3)C2=O)cc1	FadD28 binding 25, GDH-TPI counter 47
C(=N\n1cnnc1)/c1ccc(N2CCOCC2)cc1	GDH-TPI counter 34
COc1ccc(N2CCN(S(=O)(=O)c3c(C)noc3/C=C/N(C)C)CC2)cc1	GDH-TPI counter 40
Cc1ccccc1C1=C/C(=C(\SS/C(C(=O)c2ccc(OCC(=O)O)c(Cl)c2Cl)=C2\C=C(c3ccccc3C)SS2)C(=O)c2ccc(OCC(=O)O)c(Cl)c2Cl)SS1	FadD28 binding 73 (no result: SARS 3CLpro inh, Mtb BioA inh)
COc1ccc2oc(=Nc3cc(F)ccc3F)c(C(N)=O)cc2c1	none (no result: Mtb BioA inh)
COc1ccc(-n2nc3cc(C)c(NC(C)=O)cc3n2)cc1	Mtb FBA inh 114
C[C@@H]1CN([C@@H](C)CO)C(=O)c2cc(C#CCN(C)C)cnc2O[C@@H]1CN(C)C(=O)Nc1ccccc1F	none (no result: FadD28 binding, SARS 3CLpro inh, Mtb FBA inh, GDH-TPI counter)
CC1CCC(NC(=O)c2cc(C3CC3)nn2-c2ccccc2)CC1 (stereo not given)	Mtb FBA inh active (no result: SARS 3CLpro inh)
Cc1c(CC(=O)NCC(=O)NCC(=O)O)c(=O)oc2c(C)c3oc4c(c3cc12)CCCC4	none
COc1ccc(S(=O)(=O)Nc2cccc3c2O[C@@H](CN(C)Cc2ccc(C(F)(F)F)cc2)[C@@H](C)CN([C@@H](C)CO)C3=O)cc1	none (no result: FadD28 binding, SARS 3CLpro inh, Mtb FBA inh, GDH-TPI counter)
CCN(CC)c1ccc(/C=N/NC(=O)c2cc3ccccc3[nH]2)cc1	GDH-TPI counter 32
O=C(N[C@H]1CC[C@H](CCn2cc(-c3ccccc3)nn2)O[C@H]1CO)c1ccccc1F	none (no result: FadD28 binding, SARS 3CLpro inh, Mtb FBA inh, GDH-TPI counter)
